Assay results from PubChem BioAssay (Tox21).
Records with an inconclusive call do not appear. Activity calls are given as the source filed them. The call rests on the fitted dose curve; in most records, active means well fitted cell-killing curve with a large enough effect in the repeat runs; inconclusive means weak or mixed curves, or effect the other way; inactive means no such curve, though single readings can be large or run the other way.

Assay: qHTS assay to identify small molecule agonists of the vitamin D receptor (VDR) signaling pathway - cell viability counter screen (AID 743224); further: nearly all actives have a fitted effect of over 50% in size
Settings: VDR-bla HEK293T viability, CellTiter-Glo luminescence, 16 h; series mostly up to 62.6 µM
Description: U.S. Tox21 Program National Center for Advancing Translational Sciences [NCATS] NIH Chemical Genomics Center [NCGC] U.S. Environmental Protection Agency [EPA] National Institutes of Environmental Health Sciences [NIEHS] National Toxicology Program [NTP] U.S. Food and Drug Administration [FDA] Tox21 Assay Overview: The vitamin D receptor (VDR), a member of nuclear hormone receptor superfamily, plays a critical role in calcium homeostasis and bone metabolism. It is also involved in cell differentiation and growth, and thrombogenicity. […] The cytotoxicity of the Tox21 compound library against the VDR-bla cell line was tested in parallel by measuring the cell viability using CellTiter-Glo assay (Promega, Madison, WI) in the same wells.
Tox21 Assay Protocol Summary: VDR-bla cells were dispensed at 2,000 cells/6 uL/well into black wall/clear-bottom 1536-well plates using a Multidrop Combi (Thermo Fisher Scientific, Waltham, MA) dispenser. After the assay plates were incubated at a 37C and 5% CO2 for 4 h, 23 nL of compounds dissolved in DMSO, positive controls or DMSO only was transferred to the assay plate by a Pintool station (Kalypsys, San Diego, CA). The plates were incubated at 37C and 5% CO2 for 16 h. After 1 uL of LiveBLAzerTM B/G FRET substrate was added using a Bioraptr Flying Reagent Dispenser (FRD) workstation (Beckman Coulter, Indianapolis, IN, USA), the plates were incubated at room temperature for 2 h, and fluorescence intensity was measured by an Envision plate reader (PerkinElmer, Shelton, CT). For cell viability readout that measures cytotoxicity, 3 ul/well of CellTiter-Glo reagent was added into the assay plates using a FRD. After 30 min incubation at room temperature, the luminescence intensity in the plates was measured using a ViewLux (PerkinElmer) plate reader.

Row | Structure (SMILES) | outcome
1 | CCCCCCCCCCCCI | inactive
2 | CCCC(=O)O[C@]1(C(=O)CCl)[C@@H](C)C[C@H]2[C@@H]3CCC4=CC(=O)C=C[C@]4(C)[C@@]3(F)C(=O)C[C@@]21C | inactive
3 | NS(=O)(=O)c1cc(C2(O)NC(=O)c3ccccc32)ccc1Cl (stereo not given) | inactive
4 | N#CC1(O)CCCCC1 | inactive
5 | c1ccc(CCCc2ccccn2)cc1 | inactive
6 | CC(C)CCOC(=O)CC(C)C | inactive
7 | CC(C)(C)C(=O)/C=C/c1ccc(Cl)cc1 | inactive
8 | CCO[Si](CCCN=C=O)(OCC)OCC | inactive
9 | CCCCCCCCCCCl | inactive
10 | C=CCn1c(=O)n([C@@H]2O[C@H](CO)[C@@H](O)[C@H]2O)c2nc(N)[nH]c(=O)c21 | inactive
11 | Cc1ncc(CSSCc2cnc(C)c(O)c2CO)c(CO)c1O | inactive
12 | C=CC(=O)N1CCOCC1 | inactive
13 | NC(=O)c1c(Cl)cccc1Cl | inactive
14 | Cc1nccn1CC1CCc2c(c3ccccc3n2C)C1=O (stereo not given) | inactive
15 | CCC(C)(C)C1CCC(OC)CC1 (stereo not given) | inactive
16 | C#CC(O)C(CC)CCCC (stereo not given) | inactive
17 | CCOC(=O)Nc1ccc2c(c1)N(C(=O)CCN1CCOCC1)c1ccccc1S2 | inactive
18 | O=C(O)c1ccccc1-c1ccc(C(F)(F)F)cc1 | inactive
19 | NC(=O)CCCCC1CCSS1 (stereo not given) | inactive
20 | CCCCCCCCCCCCCCCCCCOCC(O)CO (stereo not given) | inactive

Row | Structure (SMILES) | outcome
21 | CCCCCCCCC=O | inactive
22 | CC1=CC(C)C(C=O)C(C)C1 (stereo not given) | inactive
23 | CC(CCO)CCCC(C)(C)O (stereo not given) | inactive
24 | OCCN1C[C@H](O)[C@@H](O)[C@H](O)[C@H]1CO | inactive
25 | CC(C)COC(=O)c1ccccc1O | inactive
26 | CCc1cc(S(=O)(=O)O)c2cc(C(C)C)cccc1-2 | inactive
27 | CNc1ncnc2nc[nH]c12 | inactive
28 | CN(C)N=Nc1ccccc1 | inactive
29 | CC(C)c1ccc2oc3nc(N)c(C(=O)O)cc3c(=O)c2c1 | inactive
30 | CC(C)(O)c1ccccc1 | inactive
31 | Nc1nc2c(ncn2CCC(CO)CO)c(=O)[nH]1 | inactive
32 | CCC(=O)c1cccc(Cl)c1 | inactive
33 | C=C(C)C(=O)NCCC[N+](C)(C)C | inactive
34 | COc1ccc2cc(C=O)ccc2c1 | inactive
35 | COC(=O)c1ccc(C(=O)OC)c(C(=O)OC)c1 | inactive
36 | Fc1ccccc1-c1ccccc1 | inactive
37 | Nc1cc(C(Cl)=C(Cl)Cl)c(S(N)(=O)=O)cc1S(N)(=O)=O | inactive
38 | CCC(=O)Nc1cccc(N)c1 | inactive
39 | CN(C)C(=O)Nc1ccccc1 | inactive
40 | C#CC(O)CCCCC (stereo not given) | inactive
